The values that follow come from PubChem BioAssay (Tox21).

Inconclusive results are not listed. A number with no mark means an inactive call. Active and inactive are the calls of the source. The call rests on the fitted dose curve; in most records, active means well fitted activation curve with a large enough effect in the signal ratio in the repeat runs (not every such curve was filed as active); inconclusive means weak or mixed curves, or effect the other way; inactive means no such curve, though single readings can be large or run the other way; the % refers to the signal ratio.
On the % scale 0 is the no-effect control and ±100 the full control effect; potency means the concentration at half of the fitted maximal effect.

The assay is described as follows: qHTS assay for small molecule agonists of the antioxidant response element (ARE) signaling pathway (AID 743202). The note with it: HepG2 ARE-bla reporter, beta-lactamase FRET, 16 h; series mostly up to 73.3 µM; activation: at the top concentration. The source says:
U.S. Tox21 Program National Center for Advancing Translational Sciences [NCATS] NIH Chemical Genomics Center [NCGC] U.S. Environmental Protection Agency [EPA] National Institutes of Environmental Health Sciences [NIEHS] National Toxicology Program [NTP] U.S. Food and Drug Administration [FDA] Tox21 Assay Overview: Oxidative stress has been implicated in the pathogenesis of a variety of diseases ranging from cancer to neurodegeneration. The antioxidant response element (ARE) signaling pathway plays an important role in the amelioration of oxidative stress. The CellSensor ARE-bla HepG2 cell line (Invitrogen) can be used for analyzing the Nrf2/antioxidant response signaling pathway. Nrf2 (NF-E2-related factor 2) and Nrf1 are transcription factors that bind to AREs and activate these genes. The CellSensor ARE-bla Hep G2 cell line contains a beta-lactamase reporter gene under control of the Antioxidant Response Element (ARE) stably integrated into HepG2 cells. The activation of the report gene under culture conditions can be detected by fluorescence intensity. This cell line has been used to screen the Tox21 10K compound library to identify agonists that induce oxidative stress.
Tox21 Assay Protocol Summary: The ARE-bla cells were dispensed at 2,000 cells/5 ul/well in 1536-well black wall/clear bottom plates using a Multidrop dispenser. After the assay plates were incubated at a 37 C/5% CO2 incubator for 5 hours, 23 nL of compounds dissolved in DMSO, positive controls or DMSO only was transferred to the assay plate by a pin tool. The plates were incubated at 37 C for 16 hours. After 1 uL of LiveBLAzer B/G FRET substrate was added using a Flying Reagent Dispenser, the plates were incubated at room temperature for 2 hours, and fluorescence intensity was measured by an Envision plate reader.
On to `CC(C)(O)C(=O)c1ccc(OCCO)cc1`, for which the “activation” value was -8.89%.
In the case of `CCC(C)(C)C1CCC(OC)CC1` (stereo not given), the “activation” value was -6.43%.
With `C=CC(=O)N1CCOCC1`, the “activation” value is 16.7%.
Turning to `O=[N+]([O-])c1ccc(Oc2ccc([N+](=O)[O-])cc2)cc1`, the “activation” value is -7.51% [at 94.8 µM].
On to `CC(=O)CCc1ccc(O)cc1`, for which the “activation” value is 9.77%.
Turning to `CO`, the “activation” value is 1.89%.
For the molecule `CCn1cc(C(=O)O)c(=O)c2cc(F)c(N3CCN(C)CC3)cc21`, the “activation” value is -12% [at 34.3 µM].
For `CCCC=O`, the “activation” value was -1.12%.
Turning to `Cc1ccccc1Br`, the “activation” value was -5.24%.
On the same count and under the same terms, the value for `NC1CCN(c2cccc(Cl)n2)CC1` was 11%.
Same read-out and setting: next, `O=[N+]([O-])c1ccc(CCO)cc1`: 0.571%; `NC(N)=NS(=O)(=O)c1ccc(N)cc1`: 5.17%.
As for `CCCOc1ccccc1-c1nc2n[nH]nc2c(=O)[nH]1`, the “activation” value was -3.42%.
As to `CCCCCCCCCCCl`, the “activation” value was -2.17% [at 94.8 µM].
`Cc1nccn1CC1CCc2c(c3ccccc3n2C)C1=O` (stereo not given): the “activation” value is -15.6%.
Turning to `N#CCc1ccccc1[N+](=O)[O-]`, the “activation” value was 9.97%.
Consider `O=C1CC2(CCCC2)CC(=O)N1`, for which the “activation” value is 0.853%.
As for `C=C(C)C(=O)NCCCN(C)C`, the “activation” value was -0.33%.
On to `CCCCc1ccc2cccc(S(=O)(=O)O)c2c1`, for which the “activation” value was 6.85%.
As for `OCc1ccccn1`, the Potency is 11.9 µM (active).
Regarding `O=C(O)C1CCC1`, the “activation” value is -3.19%.
`C#CC(O)C(CC)CCCC` (stereo not given): the “activation” value was -15.4%.
Same read-out and setting: next, `Cc1ccccc1C(=O)O`: -4.98%.
With `COc1cccc(OC)c1`, the “activation” value is -12.8%.
`CCOC(=O)Nc1ccc2c(c1)N(C(=O)CCN1CCOCC1)c1ccccc1S2`: the Potency is 11.9 µM (active).
In the case of `Cc1c(F)cc2c(=O)c(C(=O)O)cn3c2c1CCC3C` (stereo not given), the “activation” value is -7.46%.
With `COc1cccc(Br)c1`, the “activation” value is -16.2%.
In the case of `N#CCN(CC#N)CCN(CC#N)CC#N`, the “activation” value is -15.2%.
With `O=Cc1ccccc1[N+](=O)[O-]`, the “activation” value is 0.449%.
With `CCCCC=O`, the “activation” value was -4.79%.
Still for that read-out and setting: the value for `CCCCCOC(=O)Nc1nc(=O)n([C@@H]2O[C@H](C)[C@@H](O)[C@H]2O)cc1F` was -3.27%.
Consider `C=CCSCC1Nc2cc(Cl)c(S(N)(=O)=O)cc2S(=O)(=O)N1` (stereo not given), for which the “activation” value is 3.93%.
Turning to `CNC(=O)c1c(I)c(NC(=O)CCCCC(=O)Nc2c(I)c(C(=O)O)c(I)c(C(=O)NC)c2I)c(I)c(C(=O)O)c1I`, the “activation” value is -5.87%.
In the case of `CCCCCCCCCCCCCCCCCCOCC(O)CO` (stereo not given), the “activation” value is -0.703%.
As for `NC(=S)Nc1cccc2ccccc12`, the activation was -5.35% [at 8.36 µM].
Still for that read-out and setting: the value for `CC1(C)OC(=O)Nc2ccc(Br)cc21` was -10.5%; that for `CN(C)N=Nc1ccccc1` was -19.9%; that for `CCCCCCCCC=O` was 8.27%.
On to `CCCC(C)C(=O)O` (stereo not given), for which the “activation” value is 12%.
On to `CC(C)(C)N(CCO)CCO`, for which the “activation” value was -4.48% [at 94.8 µM].
